The entries come from a sample that favours hits as a whole.
Pf Dd2 inh – qHTS Primary assay for Inhibitors of Plasmodium falciparum Dd2 growth in vitro; 120,000 tested, 4.3% active; AID 1347417, 2020; Potency, µM (highest dose often 28.9 µM), hits mostly inhibitors; P. falciparum Dd2 growth, SYBR Green, 72 h; active = well fitted inhibition curve with a large enough effect; note: nearly all actives have a fitted effect of over 65% in size
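Readout: SYBR Green fluorescence, 485 nm excitation, 535 nm emission, after ~16 h lysis at 37C. Before that, Dd2-infected red cells (2.5% hematocrit) grew 72 h with compound, 29 uM top final concentration.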
A number is an active result; 0 = inactive; [ ] = dose if it differs, or a comment.

SMILES | Pf Dd2 inh
Cc1ccc(Nc2ncc(C(=O)N3CCN(c4cccc(Cl)c4)CC3)c3ccccc23)cc1Cl | 0
Cc1onc(-c2ccccc2)c1C(=O)N[C@@H]1CCC[C@@H](C(=O)N2CCN(C)CC2)CC(=O)N(C)C1 | 0
C=CCNC(=O)N[C@H]1CCN(C(=O)CSC)[C@@H]1C(=O)N[C@H](Cc1c[nH]c2ccccc12)C(N)=O | 0
O=C(NCc1cccs1)c1ccc2c(c1)n(Cc1cccc(F)c1)c(=O)c1ccnn12 | 5.6µM
COc1ccccc1NC(=O)CSC1=Nc2ccccc2C2=NC(CC(=O)NCc3ccccc3)C(=O)N12 (stereo not drawn) | 0
CCCS(=O)(=O)c1nc(S(=O)(=O)c2ccc(C)cc2)c(N(CC)CC)s1 | 0
COc1ccc(Cl)cc1NC(=O)C1CN(S(C)(=O)=O)CC12CCCCC2 (stereo not drawn) | 0
CCCn1c2ccccc2c2cnn(CC(=O)N3CCCC(C)C3)c(=O)c21 (stereo not drawn) | 0
CCc1ccc(-n2c(=O)c3c(C)c(C(=O)N(C)C)sc3n(Cc3cccc(C)c3)c2=O)cc1 | 0
COc1ccc(C(=O)N2CC(Oc3ccccc3-c3nc(-c4ccccc4)no3)C2)cc1 | 0.89µM
COc1ccc(CNC(=O)C(=O)Nc2cc(Cl)ccc2OC)cc1 | 0
CC(C)c1ccc(NC(=O)CSC2=Nc3ccccc3C3=NC(CC(=O)NCc4cccs4)C(=O)N23)cc1 (stereo not drawn) | 0
Cc1cc(C2CCCN2C(=O)c2ccn(C)n2)on1 (stereo not drawn) | 0
CC(C)c1ccc(NC(=O)c2ccc3c(c2)CCN3S(=O)(=O)c2ccccc2)cc1 | 8.91µM
Cc1nn2c(c1-c1ccccc1Oc1ccccc1)N(C(=O)c1ccc(F)cc1)CCC2 | 0
CN1C[C@H](C(=O)Nc2nccs2)C[C@H]1c1cccc(C(F)(F)F)c1 | 2.8µM
CC1C=CC(C)N1c1ncnc2c1CN(C1CCCNCC1)C(=O)CN2C (stereo not drawn) | 0
O=C(NCC1Cn2cccc2C(=O)N1Cc1ccccc1)c1ccncc1 (stereo not drawn) | 0
CCC(C(=O)Nc1cc(-c2nc3cccnc3s2)ccc1C)c1ccccc1 (stereo not drawn) | 10µM
O=C(c1ccco1)N1CCC(Cc2nc(C3CCOCC3)no2)CC1 | 0
Cc1ccc(C)c(N2CCN(CCCNC(=O)c3cnn(-c4ccc(F)cc4)c3C3CCN(C(=O)OC(C)(C)C)CC3)CC2)c1 | 1.3µM
CCOc1ccc(NC(=O)c2c(C)oc3nc(C)nc(N4CCCC4)c23)cc1 | 0
Cc1cccc(OCC2(CNCc3ccccn3)C[C@@H](O)[C@@H](O)C2)n1 (stereo partly drawn) | 0
O=C1NC2(CN(Cc3cncs3)C2)Oc2ccccc21 | 0
O=C(Cn1nc2n(c1=O)CCCCC2)N1CCN(c2ccc(F)cc2)CC1 | 0
SMILES | Pf Dd2 inh
O=C1NCCCCCN(Cc2ccccn2)[C@H]2CCC[C@@H]12 | 0
CCOc1ccc(NC(=O)N2CCC(Oc3ncccc3C(=O)N3CCCCC3)C2)cc1 (stereo not drawn) | 0
CCc1noc(-c2cn(C3CCN(C(=O)C(C)Oc4ccc(Cl)cc4)CC3)nn2)n1 (stereo not drawn) | 0
Cc1ccccc1C(=O)N1CCC(N2CCCCCC2=O)CC1 | 0
c1csc(CN2CCC(Oc3ccccc3-c3nc(-c4cnccn4)no3)C2)c1 (stereo not drawn) | 5.6µM
O=C(c1ccccc1F)N1CCCC2(C1)C(=NC1CCCCC1)NC(=O)N2c1cccnc1 (stereo not drawn) | 0
CCCNC(=O)C1c2ccccc2C(=O)N(CCOC)C12CCCCC2 (stereo not drawn) | 0
COc1ccc(C(=O)N2CCCC(Cc3ncc(C)n3Cc3ccc(F)cc3)C2)cn1 (stereo not drawn) | 0
COc1cc(OC)c(NC(=O)Cn2nc3n(c2=O)CCCCC3)cc1Cl | 0
Cc1oc2ccc(O)c(CN3CCN(Cc4ccccc4)CC3)c2c1C(=O)Nc1cccc(Cl)c1C | 0.56µM
Cc1cccc(C(=O)N2CCCN(Cc3ccncc3)C(c3ccccc3)CC(=O)NCC2)c1 (stereo not drawn) | 2.2µM
CCCS(=O)(=O)N1CCCC(C(=O)NCc2ccccc2)CCNC(=O)CC1 (stereo not drawn) | 0
COc1cccc(CNC(=O)[C@@H]2C[C@@H](O)CN2C2CCN(C(=O)c3ccc(OC)cc3OC)CC2)c1 | 0
COCCN1C(=O)c2ccccc2C(C(=O)Nc2nc(C)c(C)s2)C12CCCCC2 (stereo not drawn) | 3.5µM
Cc1ccc(N2C(=S)N[C@H]3[C@@H](O)[C@H](O)C[C@@H](C(=O)N4CCCCC4)[C@H]32)cc1 | 0
CCCCOc1ccc(C(=O)N2CCC[C@H]2c2nc(-c3ccc(OC)cc3)no2)cc1 | 11.2µM
COCCNC(=O)C[C@@H]1C[C@H]2O[C@H](CNC(=O)NC(C)C)[C@@H](O)[C@H]2O1 | 0
CCOC(=O)c1c(Nc2cccc(C)c2)nnc(-c2ccccc2)c1-c1ccccc1 | 0
Cn1cc(C(=O)NCCc2ccc(Cl)cc2)c(=O)c2cc(S(=O)(=O)N3CCCCC3)ccc21 | 0
CN1CCCCCCN(C(=O)c2ccnn2C)[C@H]2CCC[C@H]2C1=O | 0
O=C(NCCC1CCN(C(=O)Nc2ccc(F)cc2F)CC1)c1cccc(F)c1 | 0
CCCOc1ccc(C(=O)N(Cc2ccco2)Cc2ccco2)cc1 | 0
c1ccc(C2=NOC3(CCN(Cc4cccc5ccccc45)CC3)C2)cc1 | 0
O=C(c1ccco1)N1CC(Oc2ccccc2-c2nc(-c3ccccc3)no2)C1 | 4µM
CCN1CC2(CCC1=O)CCN(C(=O)[C@@](C)(N)Cc1ccccc1)CC2 | 0
SMILES | Pf Dd2 inh
COc1cccc(CC2(CO)CCCN(C(=O)c3cn4ccsc4n3)C2)c1 (stereo not drawn) | 0
O=C(N[C@H](c1cccs1)C1CC(O)C1)c1cnn2cc(CCO)cnc12 (stereo partly drawn) | 0
COc1ccc(N2CC(c3noc(-c4cccc(C)c4)n3)CC2=O)cc1 (stereo not drawn) | 0
COC1CCOC2(CCN(C(=O)c3ccoc3)CC2)C1 (stereo not drawn) | 0
O=C(NC1CCN(c2cc(-c3ccccc3)[nH]n2)CC1)c1cccc(Cl)c1 | 0
CSc1ccccc1CN1CCC2(CC1)C(C(=O)O)CC(=O)N2C (stereo not drawn) | 0
Cc1ccccc1Cn1c(CCCNC(=O)C2CCCCC2)nc2ccccc21 | 0
COc1ccc(-c2[nH]ncc2C(=O)NCc2cccc(OC)c2)cc1 | 0
Cc1cc(S(=O)(=O)N2CCC(N(C(=O)C3CC3)C3CCOCC3)CC2)ccc1Cl | 0
Cc1cccc(-n2ncc(C(=O)NCc3ccco3)c2C2CCN(C(=O)OC(C)(C)C)CC2)c1 | 11.2µM
CC1(C(=O)NC2CCC2)CN(Cc2ccccc2)Cc2ccc(N3CCOCC3)nc21 (stereo not drawn) | 0
CCCCN(C)CCCNC(=O)C1CCN(S(=O)(=O)CC)CC1 | 0
O=C1CC(c2n[nH]c(C3CCOCC3)n2)CN1Cc1cccnc1 (stereo not drawn) | 0
CN(CC1CCOCC1)C(=O)Nc1ccccc1Br | 0
O=C(c1cccc(Cl)c1)N1CCN(CCc2ccccn2)CC1 | 0
N#C/C(=C\c1c(Oc2ccc(Br)cc2)nc2ccccn2c1=O)c1nc2ccccc2s1 | 0

Compound activity deposited in PubChem by National Center for Advancing Translational Sciences (NCATS).
